# Assay outcomes from PubChem BioAssay.
# ERG Ets-DNA blk: blocks human ERG Ets domain binding to DNA. Potency, µM (highest dose often 76.9 µM), inactives show at the top dose FP activity, negative = inhibition, hits mostly inhibitors. P11308. actives 0.028% (n = 370,000). fluorescence polarization, His-ERG Ets domain / labelled DNA; active means well fitted inhibition curve with a large enough effect in the polarisation, with a control signal flat; inconclusive means small, poorly fitted or top-dose-only effect, or effect the other way, or a change in a side signal; inactive means no such curve, though single readings can be large or run the other way; the % refers to the polarisation;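 further: polarization taken with two DNA probes labelled with fluorescein and Texas red; % of control where 0% means no effect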
# Target sequence (P11308 whole entry, looked up, the tested form may be a part): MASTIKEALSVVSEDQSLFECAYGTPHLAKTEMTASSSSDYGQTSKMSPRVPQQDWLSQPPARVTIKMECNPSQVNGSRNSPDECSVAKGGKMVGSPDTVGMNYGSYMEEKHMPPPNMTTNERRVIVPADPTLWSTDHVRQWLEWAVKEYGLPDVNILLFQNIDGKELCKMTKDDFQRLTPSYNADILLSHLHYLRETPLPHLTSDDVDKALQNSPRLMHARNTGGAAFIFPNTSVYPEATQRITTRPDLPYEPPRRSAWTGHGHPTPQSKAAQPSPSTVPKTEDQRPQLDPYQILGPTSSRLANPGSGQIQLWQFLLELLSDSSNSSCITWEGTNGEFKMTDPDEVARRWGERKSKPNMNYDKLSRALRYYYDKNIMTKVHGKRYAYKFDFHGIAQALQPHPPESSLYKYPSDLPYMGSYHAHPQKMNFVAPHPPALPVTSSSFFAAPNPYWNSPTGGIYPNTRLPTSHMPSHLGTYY
#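 His-tagged ERG Ets domain (1 uM in the protein solution; 300mM KCl, 50mM Tris-HCl, 1mM EDTA, 1mM DTT, pH 7.5) received compound, then a probe mix of 5 nM fluorescein-DNA and 100nM Texas-615-DNA. Fluorescence polarization was read for both dyes.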
# FUS suppressor: rescues growth of FUS-expressing yeast; S. cerevisiae FUS-expressing, growth rescue, OD600, 24 h; Potency, µM (series often up to 76.6 µM), most hits filed as activators; actives 0.24% (n = 390,000); AID 1347120;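 further: plate controls were DMSO vehicle for no effect and reference control for full effect; nearly all actives have a fitted effect of over 55% in size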
#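 S. cerevisiae expressing FUS from galactose induction served as the toxicity model. Growth after 24hr at 30C, read as absorbance at 600 nm, indicates suppression of toxicity; compounds dosed at several concentrations.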
# aSyn yeast inh: inhibitors of alpha-synuclein toxicity in yeast | Yeast expressing alpha-synuclein, growth rescue, BacTiter-Glo, 24 h | Potency, µM (doses to about 46.1 µM), inactives show at the top dose growth rescue (activation), usual class: activators | actives 0.14% (n = 370,000); further: % of control where 0% means no effect; nearly all actives have a fitted effect of over 65% in size
#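 Galactose-induced alpha-syn yeast (OD600=0.02, raffinose-pregrown) + pinned cpd, 24 hr, 30 deg C; growth by BacTiter-Glo luminescence. Growth restoration scores as activation.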
# Mito fusion act: inhibitors of mitochondrial division or activators of mitochondrial fusion | Potency, µM (top dose mostly 46.1 µM), inactives show at the top dose growth rescue (activation), usual class: activators | AID 485298 | S. cerevisiae fusion-defective mutant growth rescue, CellTiterGlo 48 h | actives 0.23% (n = 320,000); further: % of control where 0% means no effect; nearly all actives have a fitted effect of over 45% in size
#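 Read-out: ATP-based luminescence (CellTiterGlo, 10 min ambient) reporting growth of fusion-defective ts yeast after 48 hours at 37C on glycerol/ethanol YPEG medium in the presence of compound.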
# TDP43 rescue: TDP-43 toxicity inhibition in yeast; TDP-43 expressing yeast growth rescue, BacTiter-Glo, 24 h; Potency, µM (titrated, usually from 46.1 µM), for inactives: top-dose growth rescue (activation), hits mostly activators; actives 1.8% (n = 410,000); AID 652104; further: % of control where 0% means no effect; nearly all actives have a fitted effect of over 50% in size
#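 Galactose-induced TDP-43 yeast, OD600=0.02, compound pinned; 24 hr, 30 deg C; BacTiter-Glo luminescence for growth. Inhibitors of TDP-43 toxicity read as activators.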
# Abeta yeast res: restores growth of yeast expressing A-beta42 peptide. actives 0.063% (n = 410,000). AID 1347071. Potency, µM (doses to about 46.1 µM), most hits filed as activators. yeast expressing A-beta42, growth rescue, OD600, 48 h; response scale: 0% DMSO, 100% iron-clioquinol control; further: nearly all actives have a fitted effect of over 55% in size
#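 Yeast A-beta toxicity model in growth medium with pinned compounds, 48 h at 30 C; growth read as absorbance at 600 nm. Normalized to FeCl3/clioquinol equimolar mix (positive) and DMSO (negative).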
# * hit, by the source's call; i = inactive; ? = inconclusive; · = no result given; [ ] = dose if it differs, or a comment. This is a sample that favours compounds with a hit; in the whole collection about 2.2% have one here. Unless noted, the call rests on the fitted dose curve; in most records, active means well fitted curve in the direction sought with a large enough effect; inconclusive means small, poorly fitted or top-dose-only effect, or another doubt; inactive means no such curve, though single readings can be large; an effect the other way counts as inactive or inconclusive. Potency means the concentration at half of the fitted maximal effect.
SMILES,ERG Ets-DNA blk,FUS suppressor,aSyn yeast inh,Mito fusion act,TDP43 rescue,Abeta yeast res
c1ccc(CC2CCN(c3ncnc4sccc34)CC2)cc1,2.6%,i,-0.8%,3.5%,12.6µM*,i
Cc1cn(C2OC(COC(=O)c3ccccc3)C(OC(=O)c3ccccc3)C2OC(=O)c2ccccc2)c(=O)[nH]c1=O (configuration not stated),-14.2%,25.1µM*,22.6%,5.6%,-16.4%,i
Oc1ccccc1/C=N/Nc1cccc2cccnc12,5.4%,i,-16.6%,-10.7%,17.8µM*,i
CCCn1c(NC(=O)c2cccc(S(=O)(=O)N3CCCC3)c2)nc2ccccc21,5.2%,?,0.8%,16.6%,22.4µM*,i
O=C(CSCc1ccc(F)cc1)Nc1nc2c(s1)CCCC2,-6.0%,i,12.0%,-11.7%,14.1µM*,i
O=C(Nc1cc(Sc2ccccn2)cc([N+](=O)[O-])c1)c1cccc(F)c1,-5.9%,·,3.2%,17.8µM*,22.4µM*,i
O=C(Cc1cn(Cc2cccc(Cl)c2)c2ccccc12)N1CCCC1,-2.7%,i,0.6%,27.0%,?,i
CN(C)S(=O)(=O)c1cccc(C(=O)N/N=C\c2ccccc2[N+](=O)[O-])c1,·,i,·,·,·,·
Cc1cccc(Oc2c(C=O)c3ccccc3n2C)c1,-3.4%,i,-4.8%,5.7%,17.8µM*,i
O=C(CSc1ccc(Cl)cc1)N1N=CCC1c1ccccc1 (configuration not stated),-1.9%,i,-5.8%,20.7%,12.6µM*,i
ClC(Cl)(Cl)c1nc2ccccc2n2nncc12,2.2%,i,-20.7%,12.6µM*,-2.7%,i
Cc1cccc(N(CC(=O)NCCSCc2ccccc2)S(C)(=O)=O)c1C,2.9%,i,2.3%,0.3%,23.1%,i
CCCCCCOC(=O)c1ccc(N)cc1,6.2%,i,1.7%,-16.5%,12.6µM*,i
O=C(c1ccccc1)n1ccc2ccc(-c3ccc4ccn(C(=O)c5ccccc5)c4c3)cc21,·,i,·,·,·,·
CCC12CC3CC(C1)CC(C(=O)O)(C3)C2,12.3%,i,-0.3%,-4.1%,14.1µM*,i
COc1ccc(NC(=O)Cn2cc(C(=O)c3ccccc3OC)c(=O)c3ccc(C)nc32)cc1OC,10.6%,i,·,·,7.6%,i
Cc1nn(-c2ccc(N3CCCC3)nn2)c(C)c1CCC(=O)N1CCN(c2ccc(F)cc2)CC1,-3.6%,i,·,·,-20.1%,i
COc1ccc(Nc2ccc3cc(S(=O)(=O)N4CCCC4)ccc3n2)cc1OC,-5.5%,?,·,·,5.6%,i
Cn1cnc(S(=O)(=O)N2CCC(C(=O)NCc3ccc(Cl)cc3)CC2)c1,-0.3%,i,·,·,6.4%,i
CCC(C)NC(=O)C1CCN(C(=O)c2cc3sccc3n2Cc2ccc(Cl)cc2)CC1 (configuration not stated),-3.2%,i,·,·,5.0%,i
CC(C)[C@H](NC(=O)OCc1ccccc1)C(=O)N[C@@H](Cc1ccccc1)C1(O)CN(C)C(C(=O)NCc2ccccn2)CO1 (some centres not stated),·,i,·,·,·,·
CN(Cc1ccncc1)C1CC(=O)N(c2ccc(Cl)cc2)C1=O (configuration not stated),-5.0%,i,-2.7%,-10.5%,2.4%,i
Cc1ccc(C(=O)NCC#N)cc1,2.5%,i,-0.5%,-8.6%,-1.0%,i
Cc1cccc(Nc2nnc(SCC(=O)Nc3ccccc3[N+](=O)[O-])s2)c1C,2.6%,·,3.1%,29.1%,12.6µM*,i
CCOc1ccccc1COC(=O)c1cccc(-n2cnnn2)c1,-2.5%,i,2.4%,2.0%,17.8µM*,i
SMILES,ERG Ets-DNA blk,FUS suppressor,aSyn yeast inh,Mito fusion act,TDP43 rescue,Abeta yeast res
Cc1ccc(OCC(=O)N2CCN(c3nnc(-c4ccc(C)cc4)c4ccccc34)CC2)cc1,1.0%,?,4.4%,?,?,i
Cc1cccc(Sc2ccc([N+](=O)[O-])cn2)c1,-3.6%,i,1.3%,13.5%,11.2µM*,i
O=C1c2ccccc2C(=O)N1C1C=CC=CC=C1,·,i,?,·,25.1µM*,i
CCCCN(CCCC)CCCOC(=O)c1ccc(N)cc1,-0.8%,i,-1.2%,0.3%,9.1%,i
Cn1c(=O)n(C)c2cc(N3CCOCC3)c(NS(=O)(=O)c3ccc(Br)cc3)cc21,2.0%,i,·,·,13.8%,i
COc1ccc(C(=O)/C(=C\c2sccc2C)c2nc3ccccc3o2)cc1,·,·,·,8.2%,·,·
Cc1ccc(C(=O)NC(=S)NNC(=O)CC#N)cc1,-1.0%,i,-2.4%,-1.8%,1.1%,i
O=C(CSc1nnc(-c2ccccc2)n1-c1ccccc1)NN=Cc1ccc(-c2ccccc2)cc1,·,i,·,·,·,·
O=C(O)c1ccc(N/N=C2/CCSc3ccc(F)cc32)cc1,-5.2%,i,2.9%,1.4%,10µM*,i
Cc1ccc(C)c2c1[nH]c1ccccc12,-2.5%,i,4.5%,1.2%,14.1µM*,i
CCc1ccc(CNC(=O)c2cc3n(n2)CCCN(Cc2ccccc2)C3=O)cc1,3.5%,i,·,·,16.7%,i
COc1ccc(N2CCN(C(=O)COCc3cc(-c4ccc5c(c4)OCO5)on3)CC2)cc1,0.5%,i,0.1%,6.7%,-14.0%,i
CN(C)c1ccc(-c2nnc(SCC(=O)NCc3ccco3)n2C)cc1,·,·,-2.0%,·,·,·
CCC[C@H]1[C@H](N)CC[C@@]23CCCN2C(=O)CCC[C@@H]13,·,i,·,·,·,·
CCOC(=O)C1CCN(C(=O)Cn2c(-c3cccs3)cc3cc(Cl)ccc32)CC1,1.2%,i,·,·,16.8%,i
Cc1ccc(-c2csc3ncnc(Cl)c23)cc1,3.1%,i,2.8%,-10.9%,15.8µM*,i
Cc1ccc(-n2ccnc(NCc3ccccc3)c2=O)cc1C,-4.4%,i,·,·,31.6µM*,i
C=CCN(Cc1ccc(Br)s1)C(=O)c1ccc(OCc2c(C)noc2C)cc1,·,i,1.6%,·,9.3%,i
Cc1cc(NCc2ccccn2)n2ncc(-c3ccc(Cl)cc3)c2n1,-0.6%,i,5.1%,4.6%,13.4%[1.82 µM],i
COc1cccc(C(=O)Nc2nc(-c3ccccc3)c(-c3ccccc3)o2)c1,0.6%,i,?,24.4%,20µM*,15.8µM*
O=C(Nc1nnc(-c2ccc3c(c2)CCCC3)o1)c1ccc(Cl)cc1Cl,1.4%,i,?,?,3.98µM*,?
